Measured values: ChEMBL document CHEMBL3988442, “University of Dundee, Small-Polar-MMV Screening Library” (2021)
Screen size: about 48,000 compounds; about 13,000 (27%) showed an effect of 50% or more. The list shows a part of the results.

Each compound was assayed on Wolbachia pipientis (assay: Anti-Wolbachia Cell-Based Screen). Details: 5 µM.
Assay type: functional
Design: scale not given: in the data most compounds retested in dose-response had high values
CC(C)Nc1ccc2c(c1)C1(CCOCC1)C(=O)N2c1ccsc1 was tested, and the “Percent Effect” value was -5.936%.
With CC(C)CN1CCOC[C@H](Oc2ccc(S(C)(=O)=O)cc2)C1 the “Percent Effect” value was 2.76%.
With CC(C)(C)C(O)CN1CCN(C(=O)COCC2CC2)CC1 (centres undefined) the “Percent Effect” value was -3.893%.
CS(=O)(=O)NC1CCCN(C(=O)NCc2cc[nH]n2)C1 (centres undefined) was tested, and the “Percent Effect” value was -1.074%.
With O=C(NC[C@H]1CCCN1)c1cc(COc2cccc(C(F)(F)F)c2)[nH]n1 the “Percent Effect” value was -12.79%.
CC(C)Nc1cc(N2CCC(n3cc(C4CCCC4)nn3)CC2)ncn1 was tested, and the “Percent Effect” value was 92.63%.
OC(CNC1CCSCC1)c1cccc(OCc2ccccc2)c1 (centres undefined) was tested, and the “Percent Effect” value was 91.01%.
O=C(c1cnccn1)N1CC[C@H]2[C@@H]1CCC(=O)N2c1cccnc1 was tested, and the “Percent Effect” value was -6.797%.
In the case of CCN(CC)CCSc1nnc(N2CCN(c3ccccc3)CC2)s1, the “Percent Effect” value is reported as -12.7%.
CCN1CCN(S(=O)(=O)N2CCC(OC)CC2)[C@H]2CS(=O)(=O)C[C@H]21 was tested, and the “Percent Effect” value was -12.77%.
Cc1nn(C)cc1-c1cc(-c2cn(C)nc2C)n(CC(=O)NC2CC2)n1 was tested, and the “Percent Effect” value was 89.98%.
For O=C(O)C(F)(F)F.O=C(O)C(F)(F)F.O=C(c1cccnc1)N1Cc2nccn2CC(COc2cccnc2)C1 (centres undefined), the “Percent Effect” value was 111%.
In the case of CC(C)NC(=O)C(C)S(=O)(=O)c1cc2c(cc1Cl)OCCO2 (centres undefined), the “Percent Effect” value is reported as -0.523%.
In the case of N#Cc1ccc(CNC(=O)NCCNC(=O)C2CCCC2)c(F)c1, the “Percent Effect” value is reported as 4.725%.
CCc1nc(C)c(C(=O)NCCNc2ncnc3sccc23)s1 was tested, and the “Percent Effect” value was -61.04%.
In the case of CC(C)OCC(=O)N1CCC(c2ncncc2-c2ccnc(N)c2)C1 (centres undefined), the “Percent Effect” value is reported as 123.4%.
In the case of CC(=O)N1CCCCC1c1nc(C)cc(-c2ccccc2C(=O)O)n1 (centres undefined), the “Percent Effect” value is reported as 100.6%.
For O=C(O)C(F)(F)F.O=C(c1ccsc1)N1CCO[C@@H]2CN(Cc3ccco3)CC[C@@H]2C1, the “Percent Effect” value was 99.14%.
c1cnc2[nH]c(C3CCNCC3)c(CN3CCOCC3)c2c1 was tested, and the “Percent Effect” value was 102.1%.
In the case of O=C(NCCNc1ncccn1)NCc1cccc(OC(F)F)c1, the “Percent Effect” value is reported as -1.067%.
In the case of CCC(CC)C(=O)NCCC(=O)N1CCN(c2ccccn2)CC1, the “Percent Effect” value is reported as 117%.
With CCCN1CCC(C(=O)NCCN(CC)c2ccccc2C)CC1 the “Percent Effect” value was 6.668%.
Cc1sc(C(=O)NC(C)C)cc1S(=O)(=O)N(C)C was tested, and the “Percent Effect” value was 135.1%.
In the case of O=C(CC1CCCCC1)NC1CCCc2nc(N3CCOCC3)ncc21 (centres undefined), the “Percent Effect” value is reported as 100.9%.
With NC(=O)CN(Cc1cccc(Oc2ccccc2)c1)C(=O)C1CC1 the “Percent Effect” value was 0.4693%.
In the case of Cn1cc(CN2CCC3(CCCN3S(C)(=O)=O)CC2)cn1, the “Percent Effect” value is reported as 6.984%.
For Cc1cn2c(n1)CCC(NC(=O)c1cc(Br)cn1C)C2 (centres undefined), the “Percent Effect” value was -1.001%.
For O=C(Nc1cccc(OC(F)F)c1)C1CN(S(=O)(=O)C2CC2)C1, the “Percent Effect” value was 10.08%.
With COCC1CN(C(=O)c2ccco2)Cc2nccn2C1 (centres undefined) the “Percent Effect” value was 4.87%.
For CC(=O)N1CC(=O)N(c2cnn(C)c2)CC12CCN(Cc1cccs1)C2.O=C(O)C(F)(F)F (centres undefined), the “Percent Effect” value was 106.8%.
In the case of O=C(CC1CCCC1)NCCn1ccc(-c2ccncc2)n1, the “Percent Effect” value is reported as -13.95%.
With CCN1CCN(c2ccc(F)cc2C(C)NCc2ccncc2)CC1 (centres undefined) the “Percent Effect” value was 0.6189%.
For CCOc1ccccc1-c1noc(CN(C)Cc2cnn(C)c2)n1, the “Percent Effect” value was -16.57%.
O=C1NCC2(CCCN(c3ncnc4c3CCC4)CC2)O1 (centres undefined) was tested, and the “Percent Effect” value was 82.73%.
For Cc1cnc(NS(=O)(=O)c2cccc(C#N)c2)s1, the “Percent Effect” value was -4.999%.
CCS(=O)(=O)c1ccc2oc([C@H]3CCN(Cc4ccncc4)C3)nc2c1 was tested, and the “Percent Effect” value was -3.63%.
For O=C(CCc1ccccn1)N1CCc2cc(Cl)cc(Cl)c2C1, the “Percent Effect” value was -9.614%.
In the case of CC(C)CN1CCC2(C1)CN(S(=O)(=O)c1cn(C)cn1)C2.O=C(O)C(F)(F)F.O=C(O)C(F)(F)F, the “Percent Effect” value is reported as 81.89%.
For O=C(O)C(F)(F)F.O=C(O)C(F)(F)F.O=C(O)c1cc2c(nc1-c1ccoc1)CCN(Cc1ccco1)CC2, the “Percent Effect” value was 4.884%.
CCOCC1COCCC12CCN(C(=O)C1=CCCC1)CC2 (centres undefined) was tested, and the “Percent Effect” value was -18.23%.
With Fc1ccc2c(c1)CCC2NCc1ccc(N2CCOCC2)cc1 (centres undefined) the “Percent Effect” value was -1.344%.
COCC1CN(Cc2csc(C)n2)Cc2nccn2C1.O=C(O)C(F)(F)F (centres undefined) was tested, and the “Percent Effect” value was -4.637%.
In the case of CC(=O)N1CCN(C)CC(COCc2ccccc2)C1 (centres undefined), the “Percent Effect” value is reported as -1.846%.
For CC(C)c1nc(C2CCCN2C(=O)CCn2cncn2)no1 (centres undefined), the “Percent Effect” value was 104.8%.
In the case of CCNC(=O)[C@@H]1C[C@H](NC(=O)c2cncnc2C)CN1CCCSC, the “Percent Effect” value is reported as -8.18%.
In the case of N#Cc1cccc(OCC(=O)N(Cc2ccncc2)C2CC2)c1, the “Percent Effect” value is reported as -1.497%.
For O=C(Cc1cccc2cccnc12)N1CCCN(c2cccnn2)CC1, the “Percent Effect” value was -1.609%.
For CCCc1cc(CNC2CCN(c3cc(C(C)C)nc(C)n3)CC2)on1, the “Percent Effect” value was 93.6%.
CN(CCOc1ccc(Br)cc1)Cc1cscn1 was tested, and the “Percent Effect” value was -4.62%.
